GPR151 ag: human GPR151 activation; AID 1508602; activation, % at 11.2 µM; Q8TDV0; PathHunter beta-arrestin GPR151 cells, luminescence; 650,000 compounds, 1% hits; in the data active = activation above about 4.9%
MITF inh: blocks human microphthalmia-associated transcription factor; inhibition, % at 2.6 µM; 650,000 compounds, 0.91% hits; AlphaScreen MITF homodimerization, bead proximity signal; O75030; in the data active = inhibition above about 50%
Target sequence (O75030 whole entry, looked up): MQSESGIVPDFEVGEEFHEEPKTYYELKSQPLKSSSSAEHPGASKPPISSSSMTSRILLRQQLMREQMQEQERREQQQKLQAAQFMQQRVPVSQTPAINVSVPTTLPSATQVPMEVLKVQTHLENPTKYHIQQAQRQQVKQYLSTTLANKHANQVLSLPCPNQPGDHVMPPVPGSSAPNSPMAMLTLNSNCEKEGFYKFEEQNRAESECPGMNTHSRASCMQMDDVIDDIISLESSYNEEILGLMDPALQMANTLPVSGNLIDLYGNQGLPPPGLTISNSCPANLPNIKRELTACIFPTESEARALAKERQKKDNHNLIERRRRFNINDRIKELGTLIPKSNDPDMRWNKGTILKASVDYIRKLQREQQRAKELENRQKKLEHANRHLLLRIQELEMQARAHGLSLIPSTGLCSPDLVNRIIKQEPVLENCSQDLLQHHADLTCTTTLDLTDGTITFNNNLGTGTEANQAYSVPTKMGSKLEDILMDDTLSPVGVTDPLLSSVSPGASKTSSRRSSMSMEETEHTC
FBW7 activator: human FBW7 E3 ligase activation, primary screen | AlphaScreen FBW7–phospho-cyclin E peptide binding, activator screen | normalized activity (activation), % at 26.1 µM | Q969H0 | 650,000 compounds, 0.13% hits | AID 1259310; in the data active = normalized activity above about 1.9%;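 note: purified mutant Fbw7 with reduced substrate affinity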
TEAD-YAP block: TEAD-YAP interaction inhibition | HEK-TIYL cells, TEAD-Gal4/YAP UAS-luciferase luminescence | inhibition, % at 9.12 µM | 640,000 compounds, 1.4% hits; in the data active = inhibition above about 32%
A number is an active result; . = inactive. This is a sample that favours compounds with a hit; in the whole collection about 3.4% have one here.

SMILES	GPR151 ag	MITF inh	FBW7 activator	TEAD-YAP block
COc1ccc(CNc2ccnc3c(-c4cncnc4)cnn23)cc1	.	.	.	44
COC(=O)c1sc2nc3c(c(-c4cccs4)c2c1N)CCC3	.	.	.	.
CCOc1ccc(NCc2ccc(O)c3ncccc23)cc1	.	62.4	.	.
CCCOC(=O)c1ccc(NC(=O)c2cc(-c3ccc(Br)cc3)nc3ccccc23)cc1	.	.	.	.
O=S(=O)(NC1CCCCC1)c1cccc(S(=O)(=O)c2ccccc2)c1	.	.	.	.
CCOC(=O)N1CCN(CCC(=O)Nc2cccc(OC)c2)CC1	.	.	.	.
Cc1ccc(-n2c(C)cc(/C=N/Nc3ncnc(N)c3[N+](=O)[O-])c2C)c(C)c1	.	.	.	.
CCCOCCOC(=O)c1[nH]c2c(c1C)C(=O)CC(c1ccccc1)C2 (configuration not stated)	.	.	.	43
CCOc1ccc(NC(=O)c2c(NC(=S)Nc3ccccc3)sc3c2CCCC3)cc1	.	.	.	.
COC(=O)C1=CN(Cc2ccc(Cl)cc2)C=C(C(=O)OC)C1c1ccccc1OC(C)C	.	.	2.1	.
N#Cc1c(NC(=O)CCc2ccccc2)sc2c1CCC2	.	.	.	39.5
COc1cc(C2C(C#N)=C(N)Oc3c2ccc2ccccc32)cc(Cl)c1O (configuration not stated)	.	.	.	64
O=c1[nH]c(=S)n(Cc2ccco2)c(O)c1/C=C1\C=Nc2ccc(Br)cc21	.	84	.	.
COCCNc1c(-c2ccccc2)nc2cc(C)ccn12	.	.	.	.
CN1C(=O)c2ccc(NC(=O)COc3cc(Cl)c(Cl)cc3Cl)cc2C1=O	.	.	.	.
COCC(=O)NCC1CCC2(CCN(Cc3cc(C)cc(C)c3)CC2)O1 (configuration not stated)	.	.	.	.
COc1cc(NS(=O)(=O)c2ccc(-c3cc(C)no3)cc2)cc(OC)c1OC	.	.	.	61
COc1cccc(C2NC(=S)NC(c3ccccc3)=C2C(C)=O)c1 (configuration not stated)	.	.	.	49.6
CCCCC(=O)Nc1ccc(C(=O)Nc2ccc(I)cc2)cc1	.	.	.	.
O=C(CSc1n[nH]c(-c2ccncc2)n1)c1ccc(O)c(O)c1	.	99	.	.
COc1ccc(-c2cc(O)cc(O)c2)cc1	.	.	.	34
CCC(Sc1nnc(NC(C)=O)s1)C(=O)Nc1ccc(Cl)cc1 (configuration not stated)	.	.	.	.
C=C(C)CNC(=S)Nc1ccccn1	.	.	.	.
CC(C)n1c(SCCc2ccccc2)nc2c1c(=O)[nH]c(=O)n2C	.	.	.	.
CCS(=O)(=O)Nc1ccc(-c2cn3c(C)csc3n2)cc1	.	.	.	33
SMILES	GPR151 ag	MITF inh	FBW7 activator	TEAD-YAP block
CCN(CC)c1ccc(/C=N/N2C(=O)c3ccccc3C2=O)cc1	.	.	.	.
COc1ccc(-c2cc(C(F)(F)F)n3nc(C(=O)N4CCN(Cc5ccccc5)CC4)c(Cl)c3n2)cc1OC	.	.	.	.
CCN(CC)CCn1c(NC(=O)C2CCCCC2)nc2ccccc21	.	.	.	.
Cc1cc(C)nc(Nc2ccc(Nc3ccccc3)cc2)n1	.	.	.	33
CCC(C)c1ccccc1OCC(O)CN1CCCCC1 (configuration not stated)	.	.	.	.
O=C(c1ccccc1)c1ccccc1-n1cccc1	.	.	.	.
Cc1c(Cl)cccc1S(=O)(=O)NCC1(c2cccs2)CCOCC1	.	.	.	.
CCOC(=O)N1CCc2c(sc(NCc3cccc(OC)c3OC)c2C(=O)Nc2ccc(OC)cc2OC)C1	.	.	.	37
COc1cc(Nc2cc(Nc3cccc(N(C)C)c3)ncn2)cc(OC)c1OC	.	.	.	40
CC1(C)C=C(CC2(C)CC(C)(C)NC(=S)N2)NC(=S)N1 (configuration not stated)	.	.	.	.
c1cc(-n2cnc3c(NC4CC4)nc(N4CCN(Cc5ccc6c(c5)OCO6)CC4)nc32)cs1	.	.	.	36.7
CC[C@]1(O)C[C@H]2CN(CCc3c([nH]c4ccccc34)[C@H](C)[C@H]2c2cc3c(cc2OC)N(C=O)[C@H]2[C@@](O)(C(=O)OC)[C@H](C)[C@]4(CC)C=CCN5CC[C@]32[C@@H]54)C1	.	.	.	56
CCCCNc1cc(N2CCN(CCO)CC2)c2noc3c2c1C(=O)c1ccccc1-3	.	53.8	.	.
COC(=O)c1ccc(C=Nc2ccc3c(c2)OCCO3)cc1	.	.	.	62
Cn1cnnc1SCC(=O)Nc1cccc(Cl)c1Cl	.	.	.	.
COc1ccc(C(=O)Nc2noc3ccccc23)cc1	.	.	.	86
Cc1sc(NC(=O)c2ccco2)c(C(c2cccnc2)N2CCCCC2)c1C (configuration not stated)	.	.	.	41
O=C1CCCN1CCCNc1nc(Nc2ccncc2)nc2c1ncn2-c1ccsc1	.	.	.	60.3
O=[N+]([O-])c1cccc(-c2nnc(SCc3ccccc3)n2-c2ccccc2)c1	.	.	.	.
O=C(Nc1ccc2c(c1)Nc1ccccc1CC2)c1ccccc1	.	.	.	.
CCOc1cccc(/C=N/NC(=O)c2cccs2)c1O	.	.	.	50
c1ccc(-n2cccn2)c(Nc2ccnc(Nc3ccc(N4CCOCC4)cc3)c2)c1	.	.	.	40
NC(=O)CCC(NC(N)=O)C(=O)O (configuration not stated)	.	.	.	.
NC(=O)Cn1cnc2scc(-c3cccc([N+](=O)[O-])c3)c2c1=O	.	.	.	.
CCCNc1nc(-c2ccccc2)nc2c1ncn2Cc1ccc(C(F)(F)F)cc1	.	.	.	.
SMILES	GPR151 ag	MITF inh	FBW7 activator	TEAD-YAP block
CCCCCCNc1nc(Nc2ccc(I)cc2C)nc(N2CCCC2)n1	.	.	.	.
Cc1cc(C)c2c(c1)/C(=N/Nc1ccc(S(N)(=O)=O)cc1[N+](=O)[O-])CCC2	.	.	.	.
CCOc1cc(/C=C2/SC(=Nc3ccccc3)NC2=O)ccc1O	.	.	.	52.4
COc1cc(Cl)cc(/C=N\NC(=O)C2COc3cc4ccccc4cc3O2)c1O (configuration not stated)	.	.	.	53
CCOC(=O)c1c(NC(=O)c2cc(-c3cc(C)ccc3C)nc3ccccc23)sc2c1CCCC2	.	.	.	.
COc1cc(CCC(=O)N2CCCCC2c2nc3cc(C)c(C)cc3[nH]2)on1 (configuration not stated)	.	.	.	41
CCC(C)N(C(=O)CCl)C1CCS(=O)(=O)C1 (configuration not stated)	.	.	.	56.1

Source: PubChem
